Hit rate of the full screen: of about 400,000 compounds, about 13,000 (3.2%) were called active. Not shown: some 18% with an inconclusive outcome. Calls come from the whole dose curve; as a rule, active = well fitted cell-killing curve with a large enough effect; inconclusive = small, poorly fitted or top-dose-only effect, or effect the other way; inactive = flat fitted curve, though single readings scatter. The list comes from a sample in which actives are over-represented; it also holds similar structures and randomly drawn compounds. Entries that show only a call come without a potency.
Potency is the fitted concentration of half-maximal effect.

The test is described as follows: qHTS assay for MDR1-selective chemotherapeutics: Primary screen using the drug-selected MDR subline cells KB-V1. Note: nearly all actives have a fitted effect of over 60% in size. To be noted: KB-V1 MDR cells viability, CellTiter-Glo, 72 h; series mostly up to 46.1 µM. In a few lines: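 qHTS viability screen in drug-selected KB-V1 MDR cells: 72 h compound treatment at 37 degrees C, ATP luminescence end point.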
`CCOc1ccccc1Nc1nnc(SCC(=O)NCC2CCCO2)s1` (configuration not stated): the Potency entry was “inactive”.
Regarding `CC(=O)c1ccc(NC(=O)c2nc(-c3ccc(C)cc3)n3c2CCCCC3)cc1`, the Potency was 20.6 µM (active).
For the molecule `COc1cccc(CNC(=O)c2nnn(CC(=O)Nc3cc(Cl)ccc3C)c2N)c1`, the Potency result was “inactive”.
Take `Cc1cccc(Nc2nc(C)nc(N)c2S(=O)(=O)c2ccccc2)c1`: the Potency entry is “inactive”.
Consider `O=C(CNC(=O)c1ccccc1)Oc1ccc([N+](=O)[O-])cc1`, for which the Potency result is “inactive”.
`Cc1[nH]n(-c2ccccc2)c(=O)c1/C=N/NC(=O)c1ccoc1C`: the Potency result is “inactive”.
As to `O=C(O)C(=Cc1ccc([N+](=O)[O-])cc1)CCc1ccccc1`, the Potency result is “inactive”.
With `Cc1[nH]c2ccccc2c1C(=O)C(=O)NCc1nnnn1-c1cccc(F)c1`, the Potency result is “inactive”.
`Cc1ccccc1CSCCNC(=O)c1ccc(N(C)S(=O)(=O)c2ccccc2)cc1`: the Potency is 13 µM (active).
On to `CC1(c2cccc(N)c2)OCCO1`, for which the Potency result is “inactive”.
Turning to `CCC(=O)N1CCc2cc(Br)cc(S(=O)(=O)CCC(=O)NCc3ccccc3OC)c21`, the Potency entry was “inactive”.
Under `COc1ccc(/C(N)=N/OC(=O)Cc2ccccc2)cc1` stands “inactive”.
Under `CCc1ccccc1OCC(=O)Nc1nnc(C2CC2)s1` stands “inactive”.
For the molecule `COc1ccc(CCNC(=O)COC(=O)/C=C/c2cccs2)cc1OC`, the Potency result was “inactive”.
With `COc1ccc(NC(=O)c2ccco2)cc1NC(=O)COc1ccc(C)c(C)c1`, the Potency entry was “inactive”.
Under `O=c1c2ccccc2nc2n1C(CSCc1cccc(C(F)(F)F)c1)CS2` (configuration not stated) stands 2.59 µM (active); under `CCOc1ccccc1NC(=O)Cn1c(=O)n(Cc2ccccc2)c(=O)c2c(C)c(C(=O)N(C)C)sc21`, “inactive”.
On to `O=[N+]([O-])c1c(NCCO)cc(Sc2nc3ccccc3s2)c2nonc12`, for which the Potency result is “inactive”.
Regarding `CC1(C)CC(=O)c2cc(C(=O)NCc3ccccc3)c(=O)[nH]c2C1`, the Potency entry is “inactive”.
Turning to `Cc1ccc(-c2noc(CCC(=O)Nc3ccccc3N3CCN(C)CC3)n2)cc1`, the Potency is 20.6 µM (active).
For `COc1cccc(OC)c1C(=O)Nc1sc2c(c1C(N)=O)CCCC2` the value was “inactive”.
In the case of `Cc1sc2ncnc(SCC(=O)NC3CCS(=O)(=O)C3)c2c1C` (configuration not stated), the Potency entry is “inactive”.
With `Cc1ccc(NC(=O)c2oc3ccccc3c2C)c([N+](=O)[O-])c1`, the Potency result is “inactive”.
For `CCCNC(=O)C1(C)CCN(Cc2ccc(Cl)c(Cl)c2)C1` (configuration not stated) the value was “inactive”; for `CCCOc1ccc(F)cc1-c1cc(C(=O)Nc2ccc(F)cc2)[nH]n1`, “inactive”; for `Cc1ccccc1-c1ccc(Nc2ccc(C(=O)N3CCOCC3)cc2)nn1`, 14.6 µM (active).
Under `C/C(=N\N)c1c(-c2ccccc2)c2cc(Br)ccc2[nH]c1=O` stands “inactive”.

Source of the values: PubChem BioAssay AID1347076 (National Center for Advancing Translational Sciences (NCATS), 2019).
